Hit rate of the full screen: of about 310,000 compounds, about 1,200 (0.39%) were called active. How the calls were made is not given here. A selection follows. Results with a measured potency or affinity are listed apart.
Target: Large T antigen (Simian virus 40) (UniProt P03070)
Experiment: SV40 large T antigen inhibitors, biochemical (AID 1903)
Details: SV40 large T antigen ATPase/helicase inhibition assay; at 20 µM; stronger effect = higher value

Chain of Large T antigen (Simian virus 40) (P03070 whole entry, looked up): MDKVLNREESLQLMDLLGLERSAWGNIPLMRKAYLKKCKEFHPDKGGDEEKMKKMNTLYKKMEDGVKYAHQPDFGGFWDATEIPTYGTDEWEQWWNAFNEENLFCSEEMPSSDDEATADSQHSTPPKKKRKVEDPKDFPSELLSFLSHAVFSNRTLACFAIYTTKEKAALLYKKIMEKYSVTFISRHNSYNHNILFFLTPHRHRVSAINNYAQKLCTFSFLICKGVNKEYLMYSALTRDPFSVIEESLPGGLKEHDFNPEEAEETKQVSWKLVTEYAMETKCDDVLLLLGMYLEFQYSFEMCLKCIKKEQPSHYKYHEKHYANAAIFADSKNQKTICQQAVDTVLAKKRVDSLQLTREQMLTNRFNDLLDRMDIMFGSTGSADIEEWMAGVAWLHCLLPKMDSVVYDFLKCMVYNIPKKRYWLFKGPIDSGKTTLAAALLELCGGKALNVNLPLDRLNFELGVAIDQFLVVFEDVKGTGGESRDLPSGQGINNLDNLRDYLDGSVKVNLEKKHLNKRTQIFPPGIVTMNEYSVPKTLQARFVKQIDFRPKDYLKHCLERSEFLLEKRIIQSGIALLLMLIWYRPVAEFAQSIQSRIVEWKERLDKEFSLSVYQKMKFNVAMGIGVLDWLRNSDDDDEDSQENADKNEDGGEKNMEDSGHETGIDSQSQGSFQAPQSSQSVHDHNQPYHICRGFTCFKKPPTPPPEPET

inhibition, inactive:
CCCCC(=O)Nc1ccc(C(=O)NCCc2ccc(S(N)(=O)=O)cc2)cc1 1.78%, N=c1c2c(ncn1Cc1ccco1)Oc1cc(O)ccc1C2c1ccccc1 (stereo unspecified) 26.2%, O=C1NN(c2ccccc2)C(=O)/C1=C/c1cccs1 28.5%, O=C1NN(c2ccccc2)C(=O)/C1=C\c1ccccc1 17.5%, COc1ccc(-c2nc(CS(=O)(=O)CC(=O)NCCCc3ccccc3)c(C)o2)cc1 -0.82%, O=C(OCC(=O)N1CCCc2ccccc21)c1cc(S(=O)(=O)N2CCOCC2)ccc1Cl 15.5%, O=C(COc1ccc2ccccc2c1Br)NCc1ccccn1 9.07%, Cc1ccc(NS(=O)(=O)c2cc3c4c(c2)CC(=O)N4CCC3)cc1C 7.5%, Cc1cccc(C)c1NS(=O)(=O)c1cc2c3c(c1)CC(=O)N3CCC2 -3.87%, CCN(CC)S(=O)(=O)c1cc(NS(=O)(=O)c2cccc(Cl)c2)ccc1C 2.93%, Cc1ccc(S(=O)(=O)Nc2ccc(N(C)C)cc2)cc1 37.5%, CN(C)c1ccc(NS(=O)(=O)c2cc(Cl)ccc2Cl)cc1 25.6%, CN(C)c1ccc(S(=O)(=O)c2ccc(Cl)cc2)cc1 1.2%, O=C(CN1C(=O)C(=O)N(Cc2ccco2)C1=O)c1c[nH]c2ccccc12 28.3%, C=CCc1ccc(OCCOCCOc2ccccc2[N+](=O)[O-])c(OC)c1 -1.8%, C=CCOc1ccc(C2c3c(oc4ccccc4c3=O)C(=O)N2CCCN2CCOCC2)cc1 (stereo unspecified) 10.1%, O=C(COn1nnc2ccc(Cl)cc21)Nc1ccc(F)cc1 19.7%, COc1cc(/C=C2\N=C(C)OC2=O)cc(Cl)c1OC(C)=O 13.6%, CC(=O)NC1CC2CCCC(C1)N2S(=O)(=O)c1cccc(F)c1 (stereo unspecified) 2.38%, COc1ccc(S(=O)(=O)Nc2cccc(-c3ccc4nncn4n3)c2)c(OC)c1 12.4%, Brc1ccc(-c2nc3ncccn3c2NC2CCCCC2)o1 12.4%, Cc1ccc(Nc2c(-c3ccc(C)o3)nc3ncccn23)cc1 33.8%, Cc1ccc(-n2cc(CCCCCCCCC(=O)O)nn2)cc1 8.47%, COc1ccc(/C=N/NC(=O)CN2CCSCC2)c(OC)c1 17.5%, COC(=O)/C=C/C(=O)Nc1cccc(C(F)(F)F)c1 17.3%, COc1ccc(NC(=O)/C=C/C(=O)O)cc1Cl 4.09%, CCCCC(=O)c1ccc(O)cc1 4.42%, O=C(CCCC(=O)c1ccc(O)cc1)c1ccc(O)cc1 9%, COc1ccc(N2CCN(C(=O)C3COc4ccccc4O3)CC2)cc1 (stereo unspecified) 15.2%, O=C(O)CCCC(=O)N(Cc1ccccc1)Cc1ccccc1 8.76%, COc1ccc(OC)c(S(=O)(=O)N2CCC(C(=O)N3CCc4ccccc4C3)CC2)c1 -3.29%, Cc1ccc(C(=O)Nc2nc(=O)n(C(=O)c3ccccc3Cl)s2)cc1 6.99%, CN(C)c1ccc(Nc2ccc([N+](=O)[O-])cn2)cc1 32.5%, COc1ccc(Nc2cc(Nc3ccc(OC)cc3)ncn2)cc1 6.82%, COc1ccc(S(=O)(=O)N2CCCN(CC(=O)Nc3ccc4c(c3)OCO4)CC2)cc1 -44.5%, O=C(COC(=O)C1=COCCO1)NC1CCCCC1 4.07%, COC(=O)C1=C(C)N=c2s/c(=C3\C(=O)Nc4ccccc43)c(=O)n2C1c1ccccc1 (stereo unspecified) 12.3%, CCOC(=O)C1=C(C)N=c2s/c(=C3/C(=O)Nc4ccccc43)c(=O)n2C1c1ccc(C)cc1 (stereo unspecified) 24.6%, O=C(CCCC(=O)NCCc1ccccc1)NCCc1ccccc1 3.18%, Cc1ccc(S(=O)(=O)N2CCCC(c3nc(-c4ccc(C)o4)no3)C2)cc1 (stereo unspecified) 6.08%, Cc1ccc(-c2noc(C3CCCN(S(=O)(=O)c4ccc5ccccc5c4)C3)n2)o1 (stereo unspecified) -0.86%, CC(C)(C)c1cc(-c2nc(N)nc(N)n2)cc(C(C)(C)C)c1 6.71%, COc1cccc(CN2CCCC(N3CCc4ccccc4C3)C2)c1O (stereo unspecified) 11.4%, CC1CCN(C2=C(NS(=O)(=O)c3ccc(Cl)cc3)C(=O)c3ccccc3C2=O)CC1 16.2%, COc1ccc(NC(=O)Nc2ccc(O)c3ccccc23)cc1 27.9%, COc1ccc(C(=O)Nc2cccc3ccccc23)cc1 16.2%, CC1(C)Cc2ccccc2C(=C(C#N)C#N)N1 4.69%, CCOC(=O)c1ccc(NC(=O)c2cc3ccccc3o2)cc1 8.26%, O=C1N/C(=C\c2ccccc2)C(O)=C1C=NCc1ccccc1 18.3%, O=C1N/C(=C/c2ccc(Br)cc2)C(O)=C1C=NCc1ccccc1 4.99%, COC1=C(Nc2ccccc2)C(=O)c2ccccc2C1=O -28.6%, COC1=C(Nc2ccc(C)cc2)C(=O)c2ccccc2C1=O 3.75%, Cc1ccc(-c2nc(CS(=O)CC(=O)NCCN3CCOCC3)c(C)o2)cc1 (stereo unspecified) -1.85%, CC(=O)Cc1nsc(Nc2ccc(F)cc2)n1 5.39%, CCOc1ccc(NC(=O)CN(C)CC(=O)Nc2ccc(Br)cc2F)cc1OCC 2.33%, COC(=O)CCCC1=CC2=CC(=O)C(C)(OC(=O)c3ccc(Cl)nc3)C(=O)C2=CO1 (stereo unspecified) 23.8%, Cc1ccc(NC(=S)NNc2ccc([N+](=O)[O-])cc2S(=O)(=O)Nc2ccccc2C(=O)O)cc1C 31.6%, O=C(O)c1ccccc1Nc1ccc(OC(F)F)cc1 10.8%, CCN(CC)S(=O)(=O)c1ccc(/C=C/C(=O)OCC(=O)Nc2ccc(S(N)(=O)=O)cc2)cc1 0.26%, O=C(COc1ccc(Cl)cc1)NC1=NN(c2ccccc2)C(=O)C1 18.7%, CC(=O)NC1=NN(c2ccccc2)C(=O)C1 13.1%
